Screening results (PubChem)
Rows were chosen to be rich in hits. Some 15% of all compounds tested hit in one or more screens of this group.
Pf growth 96h – Primary qHTS for delayed death inhibitors of the malarial parasite plastid, 96 hour incubation. P. falciparum luciferase reporter growth, 96 h. Potency, µM (doses to about 28.7 µM), actives largely listed as inhibitors. actives 6.9% (n = 320,000). AID 504834, 2011
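96 h incubation, 37 C, 5% CO2, of luciferase-reporter P. falciparum-infected RBCs (2% hematocrit, 0.05% parasitemia final) with test compounds; endpoint luminescence.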
HCV inhibitor – qHTS Assay for Inhibitors of Hepatitis C Virus (HCV). actives 3.4% (n = 340,000). Potency, µM (top dose mostly 41.8 µM), usual class: inhibitors. Huh7.5.1 HCVcc-Cre infection, luciferase reporter, 44 h. AID 651820, 2012
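After 44 h co-culture of compound, cells and HCVcc-Cre (~0.5 moi), substrate is added for 15 min at room temperature and luciferase measured over 15 sec. Cells were seeded at 1,000/well and pre-cultured 4 h.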
HCMV antiviral – qHTS Assay for inhibitors of the human cytomegalovirus (HCMV); HFF cells, HCMV-luciferase reporter, 72 h; stronger effect = lower value; activity change, negative = inhibition, % at 57.5 µM; actives 4.5% (n = 410,000); AID 1259415, 2018; in the data active = activity change below about -60%; inconclusive = no clear call, values can overlap the other calls; inactive = above about -39%
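Steps: HFFs plated, 16 h 37C; compounds added; HCMV-luciferase added to MOI 1 PFU/cell; 72 h 37C; OneGlo reagent, 5 min room temperature; luminescence read, normalized to controls.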
Pf growth 48h – Primary qHTS for delayed death inhibitors of the malarial parasite plastid, 48 hour incubation. Potency, µM (titrated, usually from 28.7 µM), most hits filed as inhibitors. P. falciparum luciferase growth in erythrocytes, 48 h. actives 5.9% (n = 310,000)
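Cell-based growth assay: transgenic P. falciparum expressing firefly luciferase, cultured in red cells within RPMI 1640 containing 0.5% w/v Albumax, 24 mM bicarbonate and gentamycin. A drop in luciferase activity indicates inhibition.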
SARS PLP yeast – qHTS of Yeast-based Assay for SARS-CoV PLP; S. cerevisiae expressing SARS-CoV PLpro, growth rescue; actives 0.19% (n = 330,000); AID 485353, 2010; Potency, µM (top dose mostly 32.9 µM), hits mostly activators; calls by dose curve; note: nearly all actives have a fitted effect of over 55% in size
Sm TGR inh – qHTS Assay for the Inhibitors of Schistosoma Mansoni Peroxiredoxins; Schistosoma mansoni thioredoxin glutathione reductase (TGR), Q962Y6; purified TGR, DTNB reduction, TNB absorbance 405 nm; Potency, µM (highest dose often 114 µM), usual class: inhibitors; actives 3% (n = 360,000); note: nearly all actives have a fitted effect of over 60% in size
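First, TGR (20 nM dispensed) and NADPH were mixed with compound. Second, a 15 min room-temperature incubation followed. Third, further NADPH and then DTNB were added to start the reaction. Finally, TNB absorbance was monitored kinetically.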
Large screens that a line does not name were inactive. Unless noted, calls come from the whole dose curve; as a rule, active = well fitted curve in the direction sought with a large enough effect; inconclusive = small, poorly fitted or top-dose-only effect, or another doubt; inactive = no such curve, though single readings can be large; an effect the other way counts as inactive or inconclusive.

COC(=O)Cn1ncc2c3ccccc3n(Cc3ccccc3)c2c1=O	Pf growth 96h 5.2µM, Pf growth 48h inconclusive
CC(=O)Nc1ccc(SC[C@H](Cc2ccccc2)N2CC[C@@H](C(C)(C)C)CCC2=O)cc1	Pf growth 96h inconclusive, HCV inhibitor inconclusive, Pf growth 48h 1.85µM
CC(=O)N(O)CCCCCNC(=O)CCC(=O)N(O)CCCCCNC(=O)CCC(=O)N(O)CCCCCN	Pf growth 96h inconclusive, HCV inhibitor 14µM, HCMV antiviral inconclusive, Pf growth 48h inconclusive
CN1OC[C@@H]2CN(C(=O)NC3CCCCC3)[C@H](c3ccc(N4CCCCC4)cc3)C[C@@H]21	none (no result: Pf growth 96h, HCV inhibitor, Pf growth 48h, SARS PLP yeast, Sm TGR inh)
CC(=O)N[C@H](CC(C)C)C(=O)O	none (no result: HCV inhibitor, HCMV antiviral, SARS PLP yeast, Sm TGR inh)
O=c1cc(CSc2ncn[nH]2)[nH]c2c(Cl)cccc12	none (no result: Pf growth 96h, HCV inhibitor, Pf growth 48h, SARS PLP yeast)
CCOC(=O)c1sc(NC(=O)c2nc3nc(C)cc(C(F)F)n3n2)c(C(=O)OC(C)C)c1C	none (no result: Pf growth 96h, HCV inhibitor, Pf growth 48h, SARS PLP yeast)
Fc1ccc(NC(=S)NNc2ncc(C(F)(F)F)cc2Cl)c(F)c1	Pf growth 96h 10µM, HCV inhibitor 22µM, HCMV antiviral -99, Pf growth 48h 9.3µM
C#CCOCCOCCOCCNc1nc(N2CCN(C(=O)[C@H](Cc3ccc(O)cc3)n3cc([C@@H](N)C(C)CC)nn3)CC2)nc(N2CCN(C(=O)[C@H](Cc3cc4ccccc4[nH]3)n3cc([C@@H](N)CC(C)C)nn3)CC2)n1 (some centres not stated)	Pf growth 96h inconclusive, Pf growth 48h 2.9µM, Sm TGR inh inconclusive
O=C(O)c1ccc(Oc2cc(Oc3ccc(C(=O)O)cc3)cc([N+](=O)[O-])c2)cc1	Pf growth 96h inconclusive, Pf growth 48h inconclusive
CN(C)CCCNS(=O)(=O)c1ccc(N2CCC(c3ccc(Cl)cc3)=N2)cc1	HCV inhibitor 4µM, HCMV antiviral -102, Pf growth 48h 9.3µM, Sm TGR inh inconclusive (no result: Pf growth 96h)
COc1ccc(/C(O)=C2/C(=O)C(=O)N(Cc3ccco3)C2c2cccs2)cc1 (configuration not stated)	none
COc1ccc(N2CC(C(=O)Nc3cc(C)ccn3)CC2=O)cc1 (configuration not stated)	none
O=C(Nc1ccccc1Br)N1CCC(CN2CCCC2)CC1	none (no result: Pf growth 96h, HCV inhibitor, Pf growth 48h, SARS PLP yeast)
CCCc1cc(=O)oc2cc3oc(C)c(C)c3cc12	HCV inhibitor 22µM (no result: Pf growth 96h)
CN(C(=O)c1ccccc1Cl)C1CCCCC1	none (no result: Pf growth 96h)
O=C1N(Cc2cccc(Cl)c2)C[C@@H]2C[C@@H](c3ccco3)N3CCC[C@@]123	HCMV antiviral inconclusive, Sm TGR inh 40µM
Oc1ccc(/C=N/N2CCN(C3c4ccccc4-c4ccccc43)CC2)cc1O	Pf growth 96h inconclusive, Pf growth 48h inconclusive, Sm TGR inh 10µM
O=C(NCc1nnc(SCC(=O)N2CCCCC2)o1)c1ccc(F)cc1	HCMV antiviral -85
Nc1ncnc2c1ncn2C1CCCO1 (configuration not stated)	HCMV antiviral -73 (no result: SARS PLP yeast)
CCN(CCn1cccn1)C(=O)c1cc(COc2cc(C)ccc2C)on1	Pf growth 96h inconclusive (no result: HCV inhibitor)
Cc1cccc(NC(=O)CSc2nccn2Cc2ccco2)c1C	none
Cc1c(C)c2c(c(C)c1O)CCC(C)(C(=O)O)O2 (configuration not stated)	none (no result: SARS PLP yeast)
COc1ccccc1NC(=O)C1=C(C)Nc2nc(CCCO)nn2C1c1cccnc1 (configuration not stated)	Pf growth 96h 5.2µM
CCc1c(C(=O)NC2CCCc3ccccc32)[nH]c(C)c1C(C)=O (configuration not stated)	Pf growth 96h inconclusive, HCMV antiviral -83.4
CC(C)C(=O)NC(=S)Nc1c(Cl)ccc2nsnc12	Pf growth 96h inconclusive, Pf growth 48h inconclusive, Sm TGR inh inconclusive
Cc1ccc(/C=N/NC(=S)NC(C)C)o1	Pf growth 96h inconclusive, HCV inhibitor inconclusive (no result: Pf growth 48h)
COC(=O)c1ccc(C23CC4(C2)[C@H](CN(Cc2cccnc2)[C@@H]4c2ccccc2)C3c2ccccc2)cc1 (some centres not stated)	Pf growth 96h 8.3µM, Pf growth 48h 7.4µM, Sm TGR inh inconclusive
CN(C)CCN(C)Cc1ccccc1Sc1cccc2ccccc12	Pf growth 96h 13µM, HCV inhibitor 11µM, HCMV antiviral -75, Pf growth 48h inconclusive
